# A selection: hits, their analogues and other compounds. The true share with any hit is near 1.4%.
# Bcl-W Bim block: inhibitors of Bim binding to Bcl-W, primary screen, biochemical, multiplexed, bead-based flow cytometry. 190,000 compounds, 0.02% hits. inhibition, % at 10 µM. Bim peptide-Bcl-W binding;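 note: 0% = bound tracer without compound and 100% = peptide blocker; higher means less fluorescent Bim peptide bound to Bcl-W beads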
# Bim-Bcl-B: inhibitors of Bim-Bcl-B binding, primary screen, biochemical, multiplexed, human Bcl-2 family | Bcl-2-like protein 10 (Homo sapiens), Q9HD36 | bead-based flow cytometry, Bim peptide-Bcl-B binding | inhibition, % at 10 µM | 190,000 compounds, 0.073% hits | AID 951, 2007;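 note: 0% = tracer peptide without compound and 100% = reference inhibitor peptide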
# Bim-Bfl-1: inhibitors of Bim binding to Bfl-1, primary screen, biochemical, multiplexed, bead-based flow cytometry. Bcl-2-related protein A1 (Homo sapiens), Q16548. Bim-Bfl-1 binding inhibition. inhibition, % at 10 µM. 190,000 compounds, 0.12% hits;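 note: 0% = wells without compound plus tracer and 100% = blocker peptide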
# Bcl-2 Bim block: inhibitors of Bim-Bcl-2 binding, primary screen, biochemical, multiplexed, human Bcl-2 family | 190,000 compounds, 0.06% hits | Bead-based flow cytometry, Bim peptide-Bcl-2 binding | Apoptosis regulator Bcl-2 (Homo sapiens), P10415 | inhibition, % at 10 µM; in the data active = inhibition above about 40%;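 note: 0% = no compound wells with probe peptide and 100% = reference peptide inhibitor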
# Wee1 stabilizer: Wee1 degradation inhibitors, primary screen, cell-based, HeLa, Wee1K328M-luciferase, luminescence. HeLa Luc-Wee1K328M stability; 100% = proteasome inhibitor MG132 effect. 220,000 compounds, 1.2% hits. Wee1-like protein kinase (Homo sapiens), P30291. reporter increase, % at 5 µM;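 active = activation above the mean of all tested compounds plus 3 SD, set per screening run, cut at about 8.8% in these data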;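 note: cells exposed to compound for 20 h before luminescence read; 0% = DMSO alone and 100% = MG132 at 30 µM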
# Target sequence (P30291 whole entry K328M): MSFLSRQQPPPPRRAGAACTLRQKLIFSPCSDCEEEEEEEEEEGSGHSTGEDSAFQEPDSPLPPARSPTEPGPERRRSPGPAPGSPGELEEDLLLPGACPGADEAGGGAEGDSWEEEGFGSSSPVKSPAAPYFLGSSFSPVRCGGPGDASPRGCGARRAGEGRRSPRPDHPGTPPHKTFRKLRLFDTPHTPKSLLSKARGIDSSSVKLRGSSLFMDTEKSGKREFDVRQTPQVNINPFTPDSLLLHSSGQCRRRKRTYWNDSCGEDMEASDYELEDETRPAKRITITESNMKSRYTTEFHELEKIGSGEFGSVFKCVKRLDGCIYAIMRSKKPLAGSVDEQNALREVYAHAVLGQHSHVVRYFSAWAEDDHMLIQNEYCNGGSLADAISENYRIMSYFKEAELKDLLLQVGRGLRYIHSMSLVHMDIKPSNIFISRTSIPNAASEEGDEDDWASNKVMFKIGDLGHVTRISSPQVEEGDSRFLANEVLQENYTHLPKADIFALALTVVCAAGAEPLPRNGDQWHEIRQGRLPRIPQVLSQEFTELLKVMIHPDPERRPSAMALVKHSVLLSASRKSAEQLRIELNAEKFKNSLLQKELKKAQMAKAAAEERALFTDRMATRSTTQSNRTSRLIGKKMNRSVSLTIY
# Bcl-XL Bim block: inhibitors of Bim-Bcl-XL binding, primary screen, biochemical, multiplexed, bead flow cytometry, human Bcl-XL; Bcl-2-like protein 1 (Homo sapiens), Q07817; Bim peptide-Bcl-XL binding, fluorescence; inhibition, % at 10 µM; 190,000 compounds, 0.04% hits; AID 1007, 2008
# Wee1 stab conf: Wee1 degradation inhibitors, confirmation, cell-based, HeLa, Wee1K328M-luciferase, luminescence, triplicate; shares compounds with Wee1 stabilizer; HeLa Luc-Wee1K328M degradation; vehicle 0%, proteasome-blocked wells 100%; activation, % at 5 µM; 1,100 compounds, 4% hits; AID 1410, 2008; in the data active = activation above about 8.9%
# The depositor's hits bear a star; / = no result shown. Cut-off read from the data, not from the text of the source, unless noted: active = inhibition above about 40%.
SMILES,Bcl-W Bim block,Bim-Bcl-B,Bim-Bfl-1,Bcl-2 Bim block,Wee1 stabilizer,Bcl-XL Bim block,Wee1 stab conf
C=CCn1c(C(C)(C)C)nc2ccccc21,-2.0,0.0,-5.0,-3.0,-1.9,-5.0,/
CC(C)CC(=O)Nc1ccc(-c2nc3ccccc3c(=O)[nH]2)cc1,-2.0,-6.0,-1.0,-1.0,13.4*,-4.0,-1.2
O=C(CCNC(=O)c1ccccc1Cl)Nc1cc(S(=O)(=O)N2CCOCC2)ccc1N1CCCC1,/,/,/,/,-3.0,/,/
CC(C)Oc1ccc(CNC(=S)N/N=C/c2ccc([N+](=O)[O-])cc2)cc1,1.0,-9.0,-9.0,-9.0,-0.2,-5.0,/
O=[N+]([O-])/C=C\c1ccc(N2CCCC2)c(F)c1,3.0,-12.0,3.0,6.0,15.8*,5.0,0.0
CC1=NNC(=O)C(CC(=O)Nc2ccc(Cl)c(Cl)c2)C1 (stereo not drawn),-4.0,-7.0,-6.0,-10.0,-2.0,-6.0,/
Cc1ccc2nc(-c3ccc(NC(=O)COC(=O)c4cncc(Br)c4)cc3)sc2c1,-7.0,-10.0,-2.0,-6.0,15.3*,-7.0,-3.1
COc1cc(C)c(C)cc1S(=O)(=O)N1CCN(Cc2ccc3c(c2)OCO3)CC1,4.0,-8.0,-13.0,-10.0,-1.1,-2.0,/
NNC(=O)c1ccc(COc2ccc3ccccc3c2)cc1,/,/,/,/,15.3*,/,2.7
CCN1C(=O)c2cccc3c(NC(=O)c4ccc(S(=O)(=O)N5CCOCC5)cc4)ccc1c23,-1.0,0.0,-1.0,-2.0,0.9,-3.0,/
CCOC(=O)c1nc(NCc2ccccc2F)c2ccccc2n1,-3.0,-6.0,-6.0,-5.0,-1.0,-5.0,/
CCN1C(=O)c2cccc3c(NC(=O)c4ccc(S(=O)(=O)N(C)C)cc4)ccc1c23,2.0,-6.0,-6.0,-8.0,11.3*,-1.0,5.0
Cc1cccc2cc(CNC3CCCC3)c(Cl)nc12,-1.0,-6.0,-11.0,-5.0,7.5,0.0,/
COc1ccc(NC(=O)COC(=O)Cc2ccccc2[N+](=O)[O-])cc1OC,0.0,1.0,-4.0,-3.0,31.2*,0.0,1.3
O=C(Nc1ccc(O)cc1)/C(=C/c1ccco1)NC(=O)c1ccccc1,/,/,/,/,11.8*,/,2.2
CCc1ccc2[nH]c(C(=O)Nc3ccc4c(c3)OCO4)cc2c1,/,/,/,/,-1.0,/,/
CCOc1ccccc1NC(=S)NCc1ccco1,-4.0,-5.0,-1.0,-3.0,12.5*,0.0,-1.3
O=C(c1ccc(Cl)c(S(=O)(=O)N2CCOCC2)c1)N(c1ccccn1)C1CCCCC1,-2.0,-5.0,-4.0,0.0,-2.2,-1.0,/
CC1CC(C)CN(C(=O)c2ccc3c(c2)N(Cc2ccccc2)CCS3)C1 (stereo not drawn),-1.0,-9.0,-5.0,-7.0,12.7*,0.0,0.0
O=C(CCc1ccccc1)Nc1ccc(Cl)cn1,-3.0,-3.0,-1.0,2.0,5.3,-1.0,/
O=C(O)CNC(=O)CC1S/C(=N/N=C2/NC(=O)CS2)NC1=O (stereo not drawn),-2.0,-11.0,-7.0,-2.0,12.6*,-4.0,-0.9
O=C(Nc1cccnc1)c1sc2cccc(F)c2c1Cl,-3.0,-8.0,-9.0,-3.0,14.6*,-5.0,-0.7
NNC(=O)COc1ccccc1[N+](=O)[O-],-3.0,-6.0,-7.0,-5.0,2.9,-5.0,/
O=C(c1cccc(C(F)(F)F)c1)C1CCCN(Cc2ccc(OCCO)cc2)C1 (stereo not drawn),-3.0,-2.0,-6.0,-2.0,12.9*,-2.0,-2.0
CC(C)c1nc(N2CCN(C(=O)c3ccccc3)CC2)c(C#N)c2c1COC(C)(C)C2,-3.0,-36.0,-2.0,1.0,0.5,-2.0,/
SMILES,Bcl-W Bim block,Bim-Bcl-B,Bim-Bfl-1,Bcl-2 Bim block,Wee1 stabilizer,Bcl-XL Bim block,Wee1 stab conf
Cc1cccc(-n2cc(-c3ccccc3)c3c(NN4CCOCC4)ncnc32)c1,0.0,0.0,-6.0,-1.0,23.8*,-1.0,1.1
Cc1ccc(-n2cc(C(=O)c3cc(Cl)ccc3O)cc(C#N)c2=O)cc1,-2.0,-3.0,0.0,0.0,3.4,-3.0,/
Nc1nc(NCCOCCO)nc(NCC2CCCO2)c1[N+](=O)[O-] (stereo not drawn),/,/,/,/,1.8,/,/
Cc1ccc2nc(-c3ccncc3)c(NC3CCCC3)n2c1,-12.0,0.0,0.0,4.0,-4.7,-14.0,/
COc1ccc(NC(=O)CCN2CCN(S(=O)(=O)c3ccc(Cl)cc3)CC2)cc1,-3.0,-10.0,-15.0,-6.0,2.2,-10.0,/
CC(=O)c1ccc(OCC(=O)c2cc(C)n(-c3ccc4c(c3)OCO4)c2C)cc1,-2.0,-9.0,-6.0,-11.0,15.4*,-4.0,0.5
Cc1ccc(C(C(=O)NCc2ccco2)N(C(=O)CNC(=O)c2cccs2)c2c(C)cc(C)cc2C)cc1 (stereo not drawn),-4.0,-3.0,-1.0,-1.0,11.5*,-4.0,0.4
O=C(CCC1CCCC1)N1CCC(N2CCCCCC2)CC1,0.0,-8.0,-1.0,-5.0,11.9*,-6.0,3.0
CN1CCN(C(=O)CN(c2ccccc2)S(=O)(=O)N(C)C)CC1,2.0,-1.0,-6.0,0.0,10.9*,0.0,-0.8
COc1ccc(OCc2ccc(C(=O)N3CCOCC3)cc2)cc1,-5.0,-8.0,-3.0,-2.0,-0.7,-6.0,/
CC1CC(C)CN(CC(=O)NC(c2ccccc2)c2ccccc2)C1 (stereo not drawn),-1.0,-3.0,-1.0,-6.0,12.5*,-1.0,0.5
COc1cccc(N(CC(=O)N/N=C(\C)c2cccs2)S(C)(=O)=O)c1,0.0,-2.0,0.0,-3.0,38.0*,-3.0,3.9
Cc1ccccc1-c1noc(-c2ccc(O)cc2)n1,0.0,-7.0,-10.0,-6.0,11.0*,-3.0,6.3
Cc1ccc(NC(=O)CC2C(=O)N(Cc3ccccc3)C(=S)N2NC(=O)c2ccccc2)c(C)c1 (stereo not drawn),-7.0,-12.0,-10.0,-12.0,0.0,-8.0,/
CN(C)S(=O)(=O)c1cccc(NC(=O)COC(=O)c2ccc3c(c2)OCO3)c1,0.0,-3.0,0.0,-1.0,-0.5,-6.0,/
O=C(/C=C/c1ccc(Br)cc1)c1ccc(NC2=NCCCS2)cc1,-2.0,-2.0,3.0,-1.0,12.2*,-1.0,6.5
CCCCN(C(=O)NC(=O)Nc1cccc(C)c1C)S(C)(=O)=O,2.0,-7.0,-11.0,-8.0,-1.3,-7.0,/

# High-throughput results as filed in PubChem BioAssay.
